Screening results (PubChem BioAssay)
NS1 function inh: qHTS Assay for Inhibitors of Influenza NS1 Protein Function; 0.4% of 270,000 active; Potency, µM (titrated, usually from 46.1 µM), without a hit: at the highest dose activity, positive = more growth; AID 2326, 2010; calls by dose curve; note: potency is the fitted concentration of half-maximal effect; actives are rising curves; nearly all actives have a fitted effect of over 50% in size
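In this qHTS, NS1 from influenza A is expressed in budding yeast, where it slows growth. Cells are switched from glucose to 2% galactose medium (pH 6.0, -URA), treated with compound, and growth recovery is read at OD600.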
Pf growth 96h: Primary qHTS for delayed death inhibitors of the malarial parasite plastid, 96 hour incubation; AID 504834, 2011; 6.9% of 320,000 active; P. falciparum luciferase reporter growth, 96 h; Potency, µM (doses to about 28.7 µM), for the others: at the highest dose activity change, negative = inhibition, actives largely listed as inhibitors; note: potency is the fitted concentration of half-maximal effect; % is set by controls: 0 for no effect and ±100 for the full control effect
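Compounds incubated with erythrocytes infected by luciferase-expressing P. falciparum (2% hematocrit, 0.05% parasitemia final) for 96 hours, 37 C in 5% CO2. Growth inhibition scored as decreased luciferase luminescence.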
Shiga inhibitor: A qHTS for Small Molecule Inhibitors of Shiga Toxin; Vero cells, Shiga toxin protein synthesis inhibition reporter; inhibition, % at 38.7 µM; 9.2% of 290,000 active; in the data active = inhibition mostly above about 28%, no sharp cut-off; inactive = mostly below about 43%; note: 0% is about no effect
Cycloheximide cs: Cycloheximide Counterscreen for Small Molecule Inhibitors of Shiga Toxin | 12% of 300,000 active | max response, % | cell reporter, cycloheximide protein synthesis inhibition counterscreen | AID 2314, 2010; in the data active = max response mostly above about 13%, no sharp cut-off; inactive = mostly below about 14%; note: read at 38.3 µM for the half of the compounds with a filed dose; 0% is about no effect
Pf growth 48h: Primary qHTS for delayed death inhibitors of the malarial parasite plastid, 48 hour incubation; P. falciparum luciferase growth in erythrocytes, 48 h; Potency, µM (titrated, usually from 28.7 µM), for the others: at the highest dose activity change, negative = inhibition, hits mostly inhibitors; 5.9% of 310,000 active; note: potency is the fitted concentration of half-maximal effect; % is set by controls: 0 for no effect and ±100 for the full control effect
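Luciferase-expressing parasites in RBCs, 2% Hct / 0.1% parasitemia final; RPMI 1640 + 0.5% Albumax; 37 C, 5% CO2, one generation; luminescence read-out, lower signal = inhibition.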
The depositor's hits bear a star; i = inactive; u = inconclusive; x = not tested or not shown; ! = a repeat was not active; [ ] = another dose, or the depositor's remark. Rows were chosen to be rich in hits. Some 21% of all compounds tested hit in one or more screens of this group. Unless noted, calls come from the whole dose curve; as a rule, active = well fitted inhibition curve with a large enough effect; inconclusive = small, poorly fitted or top-dose-only effect, or another doubt; inactive = no such curve, though single readings can be large or run the other way.

SMILES	NS1 function inh	Pf growth 96h	Shiga inhibitor	Cycloheximide cs	Pf growth 48h
CN(CCCC(=O)Nc1ccccc1F)S(=O)(=O)c1ccc(F)cc1	15%	2%	2	-5	0%
COc1cccc(C(=O)NC2CCN(C(=O)N3c4ccccc4Sc4ccccc43)CC2)c1	21%	5.2µM*	-5	4	8.3µM*
O=C(NCc1ccccc1)C1CCCN(S(=O)(=O)c2ccc(F)cc2)C1 (stereo not drawn)	6%	12µM*	-8	-3	-4%
CC(Sc1n[nH]c(N)n1)C(=O)Nc1ccc(Cl)cn1 (stereo not drawn)	8%	-3%	-5	4	66%
Cc1nn(C(=O)CNC(=O)c2ccccc2)c(C)c1C	x	u	47	38*	46%
O=C(Cc1ccccc1F)Nc1ccc2c(c1)CCC2	-4%	200%	73*	28	110%
COc1ccc(C(=O)Oc2cc(N)n(S(=O)(=O)c3ccc(C)cc3)n2)cc1	12%	u	-18	-3	17%
COc1cc(SC)ccc1C(=O)NCC1CCCCC1	-28%	u	75*	28*	u
Clc1ccc(-n2ncc3c(NCCCn4ccnc4)ncnc32)cc1	-10%	x	35*	21*	x
CCOC(=O)c1sc(-c2ccccn2)nc1C	x	228%	112*	45*	i
Cc1ccc(NC(=O)c2cccc(N3C(=O)C4C5CCC(C5)C4C3=O)c2)c(C)c1 (stereo not drawn)	-8%	17%	-3	6	10µM*
Cc1nn(Cc2ccccc2)c(C)c1NC(=O)CCCn1nc([N+](=O)[O-])cc1C	x	14%	8	-2	u
COc1cc2[nH]cc(C(=O)NCc3ccccc3)c(=O)c2cc1OC	15%	u	-9	-3	u
Cc1cccc(/C=N/NC(=O)c2cccc(Cl)c2)n1	-5%	-5%	46	16*	0%
Cc1cccc(NNC(=O)C(=O)NNc2cccc(C)c2)c1	-4%	-24%	24	14	-17%
COc1ccc2c(c1)nc(SCC(C)O)n2C (stereo not drawn)	-7%	0%	20	12*	11%
CCCCCCCOC(=O)c1ccc(OC(=O)c2cccnc2)cc1	7%	-7%	53	16*	x
CCOc1ccc(N2C(=O)CC(C(C)c3ccccc3)C2=O)cc1 (stereo not drawn)	6%	u	x	-1	-7%
CCc1cccc(C)c1NC(=O)CO/N=C(\C)c1cc2ccccc2o1	7%	u	19	-2	u
O=C(NCc1ccccn1)C(=O)NCC1OCCN1S(=O)(=O)c1ccc([N+](=O)[O-])cc1 (stereo not drawn)	1%	-10%	-10	2	-13%
CC(C)CC(=O)N1CCN(Cc2cccc(F)c2)CC1	0%	u	-11	-2	34%
O=c1oc2cc(OCc3nn[nH]n3)ccc2c2c1CCCC2	u	u	12	-1	6%
CC(C)(C)c1ccc(-c2noc(CCC(=O)N3CCOCC3)n2)cc1	x	8%	38	26*	452%
NCCCC[C@H](NC(=O)[C@H](CCCN=C(N)N)NC(=O)[C@H](CO)NC(=O)[C@H](CCCN=C(N)N)NC(=O)[C@@H](N)Cc1ccc(O)cc1)C(=O)N[C@@H](Cc1ccc(O)cc1)C(=O)N[C@@H](CO)C(=O)N[C@@H](CO)C(=O)N[C@@H](Cc1c[nH]c2ccccc12)C(=O)N[C@@H](Cc1ccc(O)cc1)C(=O)O	x	x	-6	-1	x
CC(C)(C)NS(=O)(=O)c1ccc(/C=C/C(=O)O)cc1	x	u	-15	-5	5%
SMILES	NS1 function inh	Pf growth 96h	Shiga inhibitor	Cycloheximide cs	Pf growth 48h
COc1ccc(C)cc1N(CC(=O)N/N=C/c1ccccc1C(=O)O)S(=O)(=O)c1ccccc1	x	u	-7	5	u
C/C(=N\NC(=O)Cn1nnc2ccccc21)c1ccco1	1%	12%	2	-1	24%
CN(C)c1ccc(C(=O)/C=C/c2cccnc2)cc1	-4%	8%	82*	46*	-2%
Cc1cccc(NC(=S)N/N=C/c2ccc([N+](=O)[O-])s2)c1	-139%	u	32*	19	u
CCn1c(=O)cc(SCC(=O)NCCCN2CCN(c3ccccc3F)CC2)c2ccccc21	3%	u	-6	15	12µM*
O=C1C2CC=CCC2C(=O)N1c1n[nH]c(CCc2ccccc2)n1 (stereo not drawn)	0%	x	2	-2	32%
C/C(=N\Nc1cccc([N+](=O)[O-])c1)c1ccccc1O	x	101%	73*	33*	98%
O=c1[nH]c2ccc(N/C(=N/S(=O)(=O)c3ccccc3)c3ccccc3)cc2[nH]1	9%	4.1µM*	-4	-2	-8%
O=C(Nc1ccc2c(c1)OCCO2)c1cccs1	-10%	2.6µM*	47*	55*	97%
COc1cccc(C(=O)N2CCN=C2SC)c1	x	u	-4	15	u
CS(=O)(=O)c1ccc(C(=O)Nc2nc(-c3ccco3)c(-c3ccco3)s2)cc1	x	-12%	x	x	-4%
C/C=C/C(=O)NCCc1ccc(OC)c(OC)c1	-1%	3%	-9	-5	18%
O=C1N=c2ccc([N+](=O)[O-])cc2=C1c1sc(=O)[nH]c1O	6%	0%	-2	-2	-7%
CCCC(=O)NC(NC(=S)Nc1ccc(S(N)(=O)=O)cc1)C(Cl)(Cl)Cl (stereo not drawn)	0%	u	-12	-1	-21%
CCCCN(Cc1cc2cccc(C)c2[nH]c1=O)S(C)(=O)=O	-4%	13%	-2	1	-7%
CCCC/C(O)=C/c1nc2ccccc2[nH]c1=O	0%	-5%	19	9	8%
Cc1ccc(CN(C)CC(=O)Nc2ccccc2C(=O)NC2CC2)o1	x	u	x	x	-19%
CN1C(=O)NC(=O)[C@]2(Cc3ccccc3N3CCN(c4ccccc4)CC32)C1=O (stereo partly drawn)	12%	-87%	13	31*	x
CS(=O)(=O)c1ccc(Cl)c(C(=O)OCC(=O)NC2CCCCCCC2)c1	x	-26%	x	x	-14%
COC(=O)c1sccc1NC(=O)COc1ccc(F)cc1Cl	-4%	4%	19	13	16%
Cc1ccc(NC2c3ncccc3C(=O)N2C2CCCCC2)cc1C (stereo not drawn)	2%	33%	17	7	10µM*
Cc1cc(C)c2c(N)c(C(=O)N/N=C/c3cccnc3)sc2n1	-10%	-3%	43	43*	8%
CN(C(=O)CCc1nnc(-c2ccc(-c3ccccc3)cc2)o1)C1CCOCC1	15%	32%	30*	13	u
COc1ccccc1C(=O)N1CCN(c2nc3cc(C)c(C)cc3cc2C#N)CC1	-47%	10µM*	1	-3	u
CCOC(=O)c1[nH]c2ccccc2c1NC(=S)Nc1cccc(C)c1	17%	59%	27	32*	86%
